Bioassay records: PubChem, National Center for Advancing Translational Sciences (NCATS)
Most compounds without a hit are left out; they make up all but 21% or so of the library.
AMA1 RON2 block – AMA1-RON2 (P. falciparum) interaction inhibition; AlphaScreen AMA1-biotinylated RON2 peptide binding; Potency, µM (doses to about 58.2 µM), usual class: inhibitors; actives 0.2% (n = 360,000); AID 720542; also: nearly all actives have a fitted effect of over 45% in size
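AMA1 (3D7) with his tag at 25 nM final met compounds first, then biotinylated RON2 peptide at 25 nM; detection used donor plus acceptor beads, 10 µg/mL apiece, read by AlphaScreen after 30 min at room temperature.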
Pf growth 96h – inhibits malaria parasite growth, 96 h; P. falciparum luciferase reporter growth, 96 h; Potency, µM (series often up to 28.7 µM), hits mostly inhibitors; actives 6.9% (n = 320,000)
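Cell-based qHTS: luciferase-tagged P. falciparum in erythrocytes (2% hematocrit, 0.05% parasitemia final) incubated with compounds for 96 hours, 37 C, 5% CO2; luciferase detection reagent then added and luminescence measured.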
HCV inh – HCV inhibition | Huh7.5.1 HCVcc-Cre infection, luciferase reporter, 44 h | actives 3.4% (n = 340,000) | Potency, µM (titrated, usually from 41.8 µM), actives largely listed as inhibitors
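Seed cells (1,000/well) for 4 h; treat with compound and infect with HCVcc-Cre, moi about 0.5. Incubate 44 h, then detect luciferase activity.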
Cycloheximide cs – counter-screen for Shiga toxin inhibitors: cycloheximide protein synthesis inhibition; cell reporter, cycloheximide protein synthesis inhibition counterscreen; max response, %; actives 12% (n = 300,000); AID 2314; in the data active = max response mostly above about 13%, no sharp cut-off; inactive = mostly below about 14%; also: read at 38.3 µM for the half of the compounds with a filed dose
Pf growth 48h – inhibits P. falciparum growth in the first generation, 48 h. actives 5.9% (n = 310,000). P. falciparum luciferase growth in erythrocytes, 48 h. Potency, µM (top dose mostly 28.7 µM), hits mostly inhibitors
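Luciferase-expressing P. falciparum in infected erythrocytes (2% hematocrit, 0.1% parasitemia final) in RPMI 1640/0.5% Albumax were exposed to compound for 48 hours at 37 C, 5% CO2; growth read as luminescence.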
Shiga inhibitor – Shiga toxin inhibition; Vero cells, Shiga toxin protein synthesis inhibition reporter; actives 9.2% (n = 290,000); inhibition, % at 38.7 µM; in the data active = inhibition mostly above about 28%, no sharp cut-off; inactive = mostly below about 43%
Of the large screens only hits and unclear results are named; the others gave an inactive call. Unless noted, calls follow the shape of the dose curve; as a rule, active = well fitted curve in the direction sought with a large enough effect; inconclusive = small, poorly fitted or top-dose-only effect, or another doubt; inactive = no such curve, though single readings can be large; an effect the other way counts as inactive or inconclusive.

O=C(Nc1ccc(N=Nc2ccccc2)c(NC(=O)C2CCCO2)c1)C1CCCO1 (centres undefined)	AMA1 RON2 block inconclusive, Pf growth 96h inconclusive, HCV inh 2µM
CC(NC(=O)c1ccc(OC2CCN(C(=O)c3cccnc3)CC2)cc1)C1CC1 (centres undefined)	Pf growth 96h 12µM
CC1CC(C)(C)NC(=S)N1CCC(=O)Nc1ccc2c(c1)OCCO2 (centres undefined)	Pf growth 96h 1.5µM, HCV inh inconclusive
CCc1ccc(CNC(=O)c2ccc(OC3CCN(C(C)=O)CC3)c(OC)c2)nc1	none
O=C(Nc1ccccc1Cl)c1cc[n+]([O-])cc1	none
COc1cccc(C2CCCCN2Cc2nc(-c3ccc(C)o3)oc2C)c1 (centres undefined)	Cycloheximide cs 31, Shiga inhibitor 79
COc1ccccc1OCC(=O)N/N=C(\C)c1ccc2ccccc2c1	none (no result: Pf growth 96h, HCV inh, Cycloheximide cs, Pf growth 48h, Shiga inhibitor)
CN(C)CC(=O)Nc1ccc2c(c1)[C@H]1C[C@H](CC(=O)NCc3ccc4c(c3)OCO4)O[C@H](CO)[C@H]1O2	none (no result: Pf growth 96h, HCV inh, Cycloheximide cs, Pf growth 48h, Shiga inhibitor)
COC(=O)[C@@]1(Cc2ccc(OC)cc2)[C@H]2c3cc(C(=O)N(C)C)n(CCSCCO)c3C[C@H]2CN1C(=O)c1ccccc1	Pf growth 96h 5.2µM, Pf growth 48h 2.3µM
CNc1nnc(-c2ccc(OC)cc2)s1	Cycloheximide cs 33, Shiga inhibitor 78
c1ccc(Nc2nc(N3CCOCC3)nc(N3CCOCC3)n2)cc1	HCV inh inconclusive, Pf growth 48h inconclusive
CC1(C)Cc2c(ccc3ccccc23)/C(=C/C(=O)N2CCCCC2)N1	AMA1 RON2 block inconclusive, Pf growth 96h inconclusive, HCV inh inconclusive, Pf growth 48h 10µM
CCN(Cc1ccccc1)C(=O)CN1C(=O)COc2ccc(S(=O)(=O)N3CCCCCC3)cc21	Pf growth 96h inconclusive, Pf growth 48h 10µM
COc1ccc(OC)c(NC(=O)CCCCCn2nnc3ccccc3c2=O)c1	HCV inh inconclusive
CC(C)Cc1cc(C(=O)Nc2ccc3c(c2)OCO3)no1	Cycloheximide cs 36, Shiga inhibitor 72
O=C(CC1SC(=Nc2ccccc2)N(CCc2ccccn2)C1=O)Nc1ccc(F)cc1 (centres undefined)	Pf growth 96h 4.7µM, Pf growth 48h inconclusive
O=C(COc1ccc(/C=N/NC(=O)c2ccccc2O)cc1)Nc1ccccc1	none
CCC(C)c1ccc(O)c(NC(=S)NC(=O)c2cccnc2)c1 (centres undefined)	Pf growth 48h inconclusive
O=C1C(Cc2ccc(Br)cc2)SC(=Nc2ccccc2)N1c1ccccc1 (centres undefined)	Pf growth 96h inconclusive, HCV inh inconclusive, Pf growth 48h 13µM
CCN1CCN(c2ccc(NC(=O)c3ccc(Br)o3)cc2)CC1	Cycloheximide cs 42.8, Shiga inhibitor 111.0
CNc1cccc(-c2cc(OC)ccc2OC)n1	none (no result: Pf growth 96h, HCV inh, Cycloheximide cs, Pf growth 48h, Shiga inhibitor)
CCN(CC)S(=O)(=O)c1ccc(NC(=O)C(C)N(c2ccc(OC)cc2)S(C)(=O)=O)cc1 (centres undefined)	HCV inh 10µM (no result: Pf growth 96h)
CSc1ccccc1OCc1cc(C(=O)N(C)CC2COCCO2)no1 (centres undefined)	Cycloheximide cs 30, Shiga inhibitor 61 (no result: HCV inh)
O=C1Nc2ccccc2C1(O)Cc1ccccn1 (centres undefined)	none
CC(C)(C)c1ccc(O)c(N)c1	Pf growth 96h 13.1µM, Pf growth 48h inconclusive (no result: AMA1 RON2 block, HCV inh)
COc1ccc(CCNC(=O)Cn2nnc(C(=O)Nc3cc(C)ccc3C)c2N)cc1OC	Pf growth 96h inconclusive, HCV inh inconclusive
CCOC(=O)N/N=C/c1cccc(Cl)c1Cl	Cycloheximide cs 40, Shiga inhibitor 79
COc1cc(C#CC#CCN2CCCCC2)ccc1O	AMA1 RON2 block inconclusive, Pf growth 48h 8.28µM
CCCN(CCc1cccs1)[C@H]1CCc2c(O)cccc2C1	Pf growth 96h 1.5µM, Pf growth 48h 6.7µM (no result: AMA1 RON2 block, HCV inh, Cycloheximide cs, Shiga inhibitor)
CCOc1ccccc1NC(=O)C1CCN(S(C)(=O)=O)CC1	none
CCOCC(=O)Nc1nc2ccc(OC)cc2s1	Cycloheximide cs 53, Shiga inhibitor 67 (no result: Pf growth 96h)
COc1ccc(-c2nnc(N)s2)cc1	Cycloheximide cs 37 (no result: Pf growth 96h)
CCc1nc2ccc(C(=O)N(C)Cc3ccco3)cn2c1N(CC)C(=O)NCCc1ccccc1	none (no result: Pf growth 96h, HCV inh, Cycloheximide cs, Pf growth 48h, Shiga inhibitor)
Cc1cccc(CCNC(=O)CCc2nc(-c3ccccc3F)no2)c1	Pf growth 96h inconclusive, HCV inh inconclusive
O=C(NCCC1=CCCCC1)c1ccc(Cl)c(S(=O)(=O)N2CCCCC2)c1	Pf growth 96h 5.86µM, HCV inh inconclusive, Pf growth 48h 9.28µM
O=C(Cn1cc(C(F)(F)F)ccc1=O)NC1CCCC1	none (no result: Cycloheximide cs, Shiga inhibitor)
Cc1ccc(N2C(=O)C3C(C2=O)N2C(c4cccs4)C4C(=O)N(c5ccc(C)cc5)C(=O)C4N2C3c2cccs2)cc1 (centres undefined)	Pf growth 96h 1.9µM, Pf growth 48h inconclusive
CC(=O)c1cccc(NC(=O)c2ccc(-c3ccccc3[N+](=O)[O-])o2)c1	HCV inh inconclusive, Cycloheximide cs 70.4, Shiga inhibitor 51.2
Cc1cc(Nc2nc3ccccc3nc2Cl)n(-c2ccccc2)n1	Pf growth 96h inconclusive, HCV inh inconclusive (no result: Pf growth 48h)
CN(Cc1nc2c(s1)CCCC2)C(=O)CCc1nnc(-c2ccccc2)o1	Pf growth 96h 9.3µM, Cycloheximide cs 23, Shiga inhibitor 61
COC(=O)CCC(=O)OC1(C)C(=O)C=C2C=C(C3CC3)N(Cc3ccco3)C=C2C1=O (centres undefined)	Pf growth 96h inconclusive, Pf growth 48h 12µM
O=C(NC(=S)Nc1ccccc1)c1cccs1	Cycloheximide cs 60, Shiga inhibitor 81
CCN(C(=O)COC(=O)c1cc(-c2ccccc2)nc2c1c(C)nn2-c1ccccc1)C1CCS(=O)(=O)C1 (centres undefined)	HCV inh inconclusive
O=C1c2cccc3c([N+](=O)[O-])ccc(c23)C(=O)N1CCc1ccccn1	none
c1cnc2c(-c3ccc4nccn4c3)cccc2c1	none (no result: Pf growth 96h, HCV inh, Cycloheximide cs, Pf growth 48h, Shiga inhibitor)
COc1ccccc1C1=Nn2c(nnc2-c2ccccc2O)SC1	none (no result: AMA1 RON2 block, Pf growth 96h, HCV inh, Pf growth 48h)
CCCC(NC(=S)NCC1CCCO1)C12CC3CC(CC(C3)C1)C2 (centres undefined)	HCV inh 11µM, Pf growth 48h 2.6µM
O=C(O)c1cc(-c2ccc(Cl)cc2)n[nH]1	none
O=[N+]([O-])c1ccc(S(=O)(=O)N/N=C/c2cccs2)cc1	Cycloheximide cs 20, Shiga inhibitor 27
CCCCOC(=O)c1ccc(NC(=O)c2ccccc2OC)cc1	Pf growth 96h inconclusive, HCV inh inconclusive, Shiga inhibitor 29.0
COc1cc(CN2CCc3ccccc3C2)ccc1O	HCV inh inconclusive, Cycloheximide cs 29.9, Shiga inhibitor 54.2
CCCCNC(=O)CCCN1C(=O)c2cccnc2Sc2ccccc21	Pf growth 96h inconclusive
O=C(Nc1cccnc1)c1ccc([N+](=O)[O-])s1	Pf growth 96h inconclusive, HCV inh inconclusive, Pf growth 48h 5.2µM (no result: Cycloheximide cs, Shiga inhibitor)
Oc1cccc(C=NCc2ccccc2)c1	none (no result: Pf growth 96h)
CN(C)c1nc(N/N=C\c2ccc(Cl)c([N+](=O)[O-])c2)nc(Nc2ccc(F)cc2)n1	HCV inh 22µM (no result: Pf growth 96h, Cycloheximide cs, Pf growth 48h, Shiga inhibitor)
Cc1cccc(Nc2ncc3c(n2)CC(C)CC3=O)c1 (centres undefined)	Cycloheximide cs 32.9, Shiga inhibitor 112.1 (no result: Pf growth 96h)
COc1ccc(-c2cc(C(=O)N3CCCCCC3)c3ccccc3n2)cc1OC	none (no result: Pf growth 96h, HCV inh, Cycloheximide cs, Pf growth 48h, Shiga inhibitor)
